# The whole screen tested about 48,000 compounds, of which about 13,000 (27%) showed an effect of 50% or more. The list shows a part of the results.
# Test system: Wolbachia pipientis
# Experiment: Anti-Wolbachia Cell-Based Screen
# Format: functional
# Design: scale not given: in the data most compounds retested in dose-response had high values
# Details: 5 µM
row,SMILES,Percent Effect
1,COc1c(C2CCCN2C(=O)c2ccc3c(c2)OCO3)c(C)nn1C (stereo not drawn),110.4%
2,CN(C)C(=O)C1CN(Cc2ccccc2)CCN(S(C)(=O)=O)C1 (stereo not drawn),1.114%
3,Cc1nnc([C@@H]2C[C@H]3CN(C(=O)c4c(C)noc4C)C[C@H]3O2)[nH]1.O=C(O)C(F)(F)F,-14.34%
4,COCCN1CCC12CCN(C(=O)c1ccsc1)CC2.O=C(O)C(F)(F)F,-8.3%
5,CN(C)C(=O)N1CCN(c2ccc(Cl)nn2)C(=O)C1,97.53%
6,c1cc2c(cc1CN(Cc1nc(C3CC3)no1)C1CCCC1)OCO2,88.61%
7,O=C(NC1CCN(c2ccccc2OC(F)F)C1)c1cccnc1 (stereo not drawn),-18.54%
8,Cc1cccc(CN2C[C@@H](CN3CCCN(C)CC3)C[C@H](CO)C2)n1,-14.48%
9,CCC(=O)N1CCCN(C(=O)c2cc(C)cc(Br)c2O)CC1,5.319%
10,Cc1c[nH]nc1C1CCN(C(=O)C2CCC2)CC1,187.6%
11,CN(C)S(=O)(=O)N1CCC(Oc2ccc(C#N)cc2)CC1,-11.9%
12,O=C(c1[nH]nc2c1CCCC2)N1CCC(OCCN2CCCCC2)C1 (stereo not drawn),5.05%
13,CC(C)=CCN1C[C@@H](C(=O)O)C[C@H](C(=O)Nc2ccc(C)nc2)C1,93.94%
14,O=C(O)C1CCN(c2ccc(Sc3ccc(Br)cc3)nn2)CC1,-8.294%
15,CC(=O)N1CCOC(c2cncc(CCC(N)=O)n2)C1 (stereo not drawn),132.1%
16,Cc1ccc(C(=O)N2C[C@H]3CCC[C@@]3(COCc3cccnc3)C2)s1,-11.48%
17,CC(NCCCn1ccnc1)c1ccc(N2CCOC2=O)cc1 (stereo not drawn),-1.07%
18,CC(C(=O)N1CCCN(c2ccccc2C#N)CC1)n1cccn1 (stereo not drawn),129.1%
19,CCCC(=O)NC1CCc2c(ccc(=O)n2Cc2csc(C)n2)C1.O=C(O)C(F)(F)F (stereo not drawn),92.99%
20,c1coc(CN2CCc3onc(Cn4ccnc4)c3C2)c1,-8.337%
21,CCNC(=O)[C@@H]1C[C@H](N)CN1Cc1ccc2cccc(Cl)c2n1,33.76%
22,Cc1cc(CN2CCCC(NS(C)(=O)=O)C2)ccc1-n1cncn1 (stereo not drawn),11.85%
23,O=C(NCCc1csc(N2CCCC2)n1)N(C1CCCC1)C1CC1,-4.119%
24,Cl.Fc1ccc(F)c(CN2CCC(c3cc4ncccc4cn3)CC2)c1,84.15%
25,COC(=O)c1cccc(S(=O)(=O)NC(=O)CC2CCCC2)c1,1.549%
26,CCn1ccnc1SCCn1cnc2ccsc2c1=O,-20.68%
27,O=C(O)C(F)(F)F.O=C(O)C(F)(F)F.c1c(CN2CCCC2)nc2n1CCN(C1CCOCC1)C2,102.1%

row,SMILES,Percent Effect
1,Cn1cnc2c1CCN(CCCOc1ccc(C#N)cc1)C2,-1.382%
2,Cc1cc2c(=O)n(CCOCCO)cnc2s1,-13.8%
3,O=C1Nc2ccccc2CN(C/C=C/c2ccccc2)C12CCNC2 (stereo not drawn),116.1%
4,CN(C)CCCC(=O)N1C[C@H]2CC[C@@H]1CN(Cc1ccccc1)C2,-3.863%
5,Cc1nn(C)c(C)c1C1CCCN1C(=O)CCc1ccco1 (stereo not drawn),103%
6,CCc1nnc(CN2CCCCC2Cn2cncn2)o1 (stereo not drawn),78.77%
7,CCN1CCC(c2nnc(CN3CCCC3)n2C2CC2)CC1,-1.245%
8,CC(=O)Nn1c(C)cc(CN2CCCN(Cc3ccncc3)CC2)c1C,19.43%
9,Cc1cccc(CO[C@@H]2C[C@H]3CN(C(=O)c4cnccn4)CCN3C2)n1,-10.31%
10,CN1CC2(CCN(C(=O)c3ccc4c(=O)n(C)cnc4c3)C2)OC1=O (stereo not drawn),-9.693%
11,O=C(NCc1nnc2n1CCCCC2)N(CC1CCOC1)C1CC1 (stereo not drawn),99.15%
12,COc1cc(F)cc(NC(=O)NCc2cccc(N(C)C)n2)c1,5.244%
13,CCc1cnc(NCc2ccccc2Cn2cccn2)nc1,6.664%
14,CCOCCNc1nc(C2CCCC2)nc2c1cnn2C,-2.506%
15,O=C(c1ccc(-c2ccccc2)[nH]c1=O)N1CCCn2ncnc21,1.123%
16,CC1CCC(N2CCC(NS(=O)(=O)CCOC(C)C)CC2)CC1 (stereo not drawn),-12.56%
17,NC(=O)c1cccc(OCC(=O)N2CCCC(n3cccn3)C2)c1 (stereo not drawn),-3.677%
18,COC(=O)NCC(=O)N1CCCCC1c1nc2cc(F)ccc2[nH]1 (stereo not drawn),-29.13%
19,Cc1noc(CN2CCN(Cc3cccs3)CC2)n1,0.5359%
20,Cn1nc(C2CCCN2)c2c(C(=O)NCC(F)(F)F)cc(C3CC3)nc21 (stereo not drawn),125.9%
21,OCc1cc2ccccc2nc1NC1CC=CC1,-7.436%
22,CC(C)CC1COCCN1C(=O)Cc1cccs1 (stereo not drawn),-4.501%
23,O=C(Nc1ccccc1OCCc1ccccn1)NC1CCOCC1,-2.172%
24,CCOc1ccc(CNC(=O)N(C)Cc2ncnn2C)cc1C,11.45%
25,CS(=O)(=O)c1ccc(CNC2CCCN(c3cccnn3)C2)cc1 (stereo not drawn),6.689%
26,CC(=O)c1cccc(-c2c[nH]c(C)n2)c1,-8.634%

# — ChEMBL document CHEMBL3988442, “University of Dundee, Small-Polar-MMV Screening Library” (2021)
